An excerpt weighted towards active compounds, which were near 2.7% of everything screened.
HepG2 viability: HepG2 cytotoxicity, counter-screen for TGF-b inhibitors; HepG2 CAGA-GFP viability, ATP luminescence, 18 h; Potency, µM (titrated, usually from 46.1 µM), most hits filed as cytotoxic; 0.76% of 410,000 active
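CellTiter-Glo luminescence gave cytotoxicity after 18 hours at 37 degrees C. The cells were HepG2 CAGA-GFP in 1% FBS DMEM, stimulated with 500 pg/mL TGF-beta after compound addition. %Activity was normalised to no-cell wells (complete cell-killing) and DMSO (no toxicity), and curves were fitted and classified.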
ATXN viability: reduces viability in counter-screen for ATXN expression inhibitors; Potency, µM (titrated, usually from 56.7 µM), hits mostly cytotoxic; 0.49% of 400,000 active; AID 651635; S2 cells (HEK-293 line with an ATXN2-luciferase reporter) viability, CellTiter-Fluor protease fluorescence, 24 h; further: nearly all actives have a fitted effect of over 40% in size
ALOX12 inh: inhibitors of human 12S-lipoxygenase ALOX12; P18054; purified 12hLO, xylenol orange hydroperoxide absorbance; Potency, µM (highest dose often 108 µM), most hits filed as inhibitors; 1.1% of 580,000 active; AID 1671190
Target sequence (P18054 whole entry, looked up): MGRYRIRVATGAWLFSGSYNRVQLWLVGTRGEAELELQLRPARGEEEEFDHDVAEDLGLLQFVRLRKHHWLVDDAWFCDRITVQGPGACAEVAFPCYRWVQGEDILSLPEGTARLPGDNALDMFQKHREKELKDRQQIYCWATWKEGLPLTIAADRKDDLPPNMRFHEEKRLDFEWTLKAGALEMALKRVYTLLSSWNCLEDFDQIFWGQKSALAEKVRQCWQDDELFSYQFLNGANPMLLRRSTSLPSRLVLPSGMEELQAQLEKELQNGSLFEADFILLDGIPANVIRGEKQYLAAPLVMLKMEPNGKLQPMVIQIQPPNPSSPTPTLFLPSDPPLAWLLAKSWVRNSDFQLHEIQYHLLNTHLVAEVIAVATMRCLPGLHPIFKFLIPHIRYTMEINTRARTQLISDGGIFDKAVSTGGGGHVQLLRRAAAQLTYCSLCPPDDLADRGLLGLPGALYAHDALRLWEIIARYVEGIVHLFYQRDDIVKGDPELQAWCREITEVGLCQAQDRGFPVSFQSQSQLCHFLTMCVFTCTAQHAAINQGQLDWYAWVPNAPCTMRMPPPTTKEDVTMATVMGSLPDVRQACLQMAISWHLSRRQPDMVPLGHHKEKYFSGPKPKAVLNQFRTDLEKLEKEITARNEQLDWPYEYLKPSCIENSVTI
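Purified human 12hLO (150 nM final) in 25 mM Hepes, 0.01% Triton X-100, pH 7.0 was preincubated 15 min at room temperature with compound. Then 40 uM arachidonic acid was added, 30 min. Hydroperoxide was read by Fe-XO absorbance ratio 573/405 nm.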
TGFb SMAD3 inh: inhibitors of TGF-b signaling | HepG2 CAGA-GFP TGF-b/SMAD3 reporter, GFP fluorescence, 18 h; TGF-beta stimulated, 500 pg/mL final | Potency, µM (highest dose often 46.1 µM), hits mostly inhibitors | 1.2% of 410,000 active; further: nearly all actives have a fitted effect of over 65% in size
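Inhibition was scored as loss of TGF-beta-induced (500 pg/mL final, 18 hours, 37 degrees C) GFP in HEPG2 cells carrying a CAGA-GFP reporter, in DMEM with 1% FBS. Well GFP was summed per cell; Activity was normalised to unstimulated and stimulated DMSO wells, then concentration-response fitting.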
ATXN2 expr inh: ATXN2 expression inhibition; 0.72% of 360,000 active; HEK-293 ATXN2-luciferase reporter, luminescence, 24 h; Potency, µM (doses to about 57 µM), hits mostly inhibitors; further: nearly all actives have a fitted effect of over 55% in size
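ATXN2-luciferase reporter cells (luciferase flanked by upstream and downstream ATXN2 gene portions) were treated 24 h at 37 °C with compounds at up to 57 uM. SteadyGlo luminescence gave expression; GF-AFC fluorescence gave viability.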
Numbers stand for hits; . = inactive; ? = inconclusive; / = not tested or not shown; ! = not confirmed by another sample; [ ] = remark or other dose. The call rests on the fitted dose curve; in most records, active means well fitted curve in the direction sought with a large enough effect; inconclusive means small, poorly fitted or top-dose-only effect, or another doubt; inactive means no such curve, though single readings can be large; an effect the other way counts as inactive or inconclusive.

SMILES	HepG2 viability	ATXN viability	ALOX12 inh	TGFb SMAD3 inh	ATXN2 expr inh
CO[C@@H](C(=O)N1Cc2[nH]nc(NC(=O)c3ccc(N4CCN(C)CC4)cc3)c2C1)c1ccccc1	/	/	.	/	27µM
Clc1ccc(CN2CCc3c([nH]c4ccccc34)C2)cc1Cl	.	?	?	17.8µM	/
O=S(c1cc(Cl)cc(Cl)c1O)c1cc(Cl)cc(Cl)c1O	/	?	28µM	/	?
Cc1ccc2nc(-c3ccc(SCC(=O)Nc4nnc(C)s4)nc3)[nH]c2c1	12.6µM	/	?	11.2µM	?
Cc1ccc(C)c(C(=O)CSc2nnc(COc3ccc(Cl)cc3)n2C)c1	/	/	.	/	/
O=C(Nc1ccc(Cl)cc1)[C@@H]1[C@@H]2C(=O)N(c3ccc(Cl)cc3)C(=O)[C@@H]2[C@H]2C=CC=NN21	.	.	?	.	.
CSC(SC)=C(C#N)C(=O)c1ccccc1	.	/	.	?	22µM
O=C(CCN1CCCC1Cc1ccccc1)c1ccc2c(c1)OCCO2 (centres undefined)	.	/	.	11µM	?
Nc1ncnc(Nc2cc(Cl)ccc2Cl)c1[N+](=O)[O-]	/	/	.	/	/
COc1ccc(C)cc1NC(=O)NC1CC(=O)N(c2ccc3c(c2)OCCO3)C1 (centres undefined)	11µM	.	.	.	/
Cc1ccc(S(=O)(=O)NC(C(=O)Oc2ccc3c(C(F)(F)F)cc(=O)oc3c2)c2ccccc2)cc1 (centres undefined)	.	.	50µM	?	.
Cc1cc(C(=O)COC(=O)c2ccccc2O)c(C)n1CC1CCCO1 (centres undefined)	.	.	.	.	0.355µM
Cc1cccc(N(C(=O)CNC(=O)c2ccco2)C(C(=O)NC2CCCCC2)c2cccnc2)c1 (centres undefined)	.	.	.	.	.
CC(N)=Nc1ccc([N+](=O)[O-])cc1	.	.	.	.	.
Cc1cccc2nc(-c3cccnc3)c(Nc3ccc(C(C)C)cc3)n12	.	12.6µM	.	?	15.8µM
COc1ccc(C2CC(c3ccccc3)=NN2c2ccc(C(N)=O)cc2)cc1 (centres undefined)	.	/	?	16µM	.
Cc1ccccc1NC(=O)C(C#N)=C1CCCCCCC1	/	/	.	/	/
CCCc1c(-c2cccc(Br)c2)ncn1Cc1cccc(-c2ccccc2)c1	/	/	3.5µM	/	/
CCc1noc(-c2ccn3c(CNC(=O)c4ccccc4Cl)nnc3c2)n1	/	/	.	/	/
O=C(CC(c1ccc(Cl)cc1)S(=O)(=O)c1ccccc1)c1ccc(F)cc1 (centres undefined)	/	/	.	/	/
CCn1c(CN2CCC(C)CC2)nc2cc(NC(=O)COc3ccc(Cl)c(C)c3)ccc21	.	?	.	4µM	?
Cc1oc2c(c1C(=O)NCc1cccnc1)C(=O)c1ccccc1C2=O	0.45µM	2.8µM	/	0.28µM	2.8µM
Cc1cc(C(=O)Nc2sc3c(c2C#N)CCC3)no1	.	.	?	.	.
Cc1ccc(OCCN2CCC2(C)C(=O)NCc2cccc3ccccc23)cc1 (centres undefined)	.	.	.	?	.
c1ccc(-c2cc(-c3ccccc3)[o+]c(-c3ccccc3)c2)cc1	/	/	16µM	/	/
SMILES	HepG2 viability	ATXN viability	ALOX12 inh	TGFb SMAD3 inh	ATXN2 expr inh
CC1=NOC2(CCCN(C(=O)c3ccccc3)C2)C1 (centres undefined)	/	/	.[12.5 µM]	/	/
N#CC(=C(N)Sc1ccccc1N)C(C#N)=C(N)Sc1ccccc1N	/	/	22µM	/	?
COCCN(CCOC)Cc1cc(=O)oc2cc(OC)ccc12	.	.	?	.	.
O=C(CSc1nnc2c3ccccc3c3ccccc3c2n1)Nc1ccccc1F	.	14µM	.	.	?
c1cnc2ccc3ncccc3c2c1	.	.	?	.	.
Oc1c(/C=C/C=C/C=Nc2ccccc2)sc(=S)n1Cc1ccccc1	.	?	12.6µM	?	/
CCN1CCN(Cc2ccc(NC(=O)c3ccc(C)c(NC(=O)c4csc(-c5ccncc5)n4)c3)cc2C(F)(F)F)CC1	15.8µM	?	.	?	.
Cc1ccc(-c2ccc(CN3C(C(C)C)C(=O)N(Cc4cn(Cc5ccco5)nn4)CCS3(=O)=O)cc2)cc1 (centres undefined)	.	?	45µM	?	?
Cc1cc(OCC(=O)Nc2ccccc2N2CCN(S(C)(=O)=O)CC2)ccc1Cl	/	/	.	/	/
O=C1Nc2cc(C(=O)NCCN3CCCCCC3)ccc2S/C1=C\c1ccccc1	14.1µM	?	?	?	/
CC(C)C(NC(=O)COc1cc(Cl)ccc1Cl)c1nc2ccccc2[nH]1 (centres undefined)	/	/	.	/	/
CCOc1cc2cc(C(=O)c3ccccc3O)cnc2cc1OC	/	/	8.9µM	/	/
CC(=O)Nc1ccc(C2=NNC(=Nc3cccc(S(=O)(=O)N(C)C)c3)SC2)cc1	.	?	/	10µM	/
CCn1c(CNC(=O)COc2ccc(C(C)C)cc2)nnc1SCC(=O)Nc1cc(F)ccc1C	.	.	22.4µM	?	.
COCCSc1ccccc1C(=O)Nc1ccc(Br)cc1	.	?	35µM	.	.
O=C(N/N=C/c1cccnc1)c1cccc(Br)c1	.	.	.	.	.
Cc1cc(C)c2cccnc2c1O	.	/	/	3.16µM	/
COc1ccccc1NCC(O)COc1ccc(C(C)(C)C)cc1 (centres undefined)	.	?	?	?	?
Cc1cc2oc(C(=O)N(Cc3ccc(C(C)C)cc3)C3CCS(=O)(=O)C3)cc(=O)c2cc1Cl (centres undefined)	/	/	.	/	/
NC(=S)NN=C1c2ccccc2-c2cc(Br)ccc21	.	?	40µM	2.8µM	?
CSc1nnc(C)c(/C=C/NOCc2cccc(F)c2)n1	.	.	?	.	.
Cc1nsc(NC(=O)NCc2ccccc2OC(F)(F)F)n1	/	/	.	/	/
O=C(COc1ccc([N+](=O)[O-])cc1)Nc1ccc2oc(-c3ccc(F)cc3)nc2c1	/	/	7.94µM	/	/
Cc1cccc[n+]1Cc1ccccc1	/	/	16µM	/	/
CCc1cccc(NC(=S)N(CCC(C)C)C(C)c2cccs2)c1 (centres undefined)	/	/	39.8µM	/	/
SMILES	HepG2 viability	ATXN viability	ALOX12 inh	TGFb SMAD3 inh	ATXN2 expr inh
CCOC(=O)C1=C(N)OC2=C(C(=O)CCC2)C1c1ccc(Cl)cc1 (centres undefined)	/	/	.	/	/
O=C(COc1ccccc1)N/N=C/c1ccc([N+](=O)[O-])o1	11µM	?	?	11µM	/
CCCOc1cccc(-c2cc(C(=O)N/N=C/c3ccccn3)c3ccccc3n2)c1	.	?	.	?	7.1µM
N#C/C(C(=O)Nc1ccc(Cl)cc1)=C(/S)Nc1ccccc1	11µM	.	1.8µM	11µM	.
Cc1ccc(-n2ncc(C(=O)NCCN3CCCC3)c2C2CCN(C(=O)OC(C)(C)C)CC2)cc1	.	/	.	.	/
Cc1nc2cc(NC(C)C(=O)Nc3ccc(OC(F)(F)F)cc3)ccc2o1 (centres undefined)	/	/	.	/	/
